Several values for one entry are separate records, joined by “and”; a condition that tells them apart may be missing. Equal entries are not always repeated. Screen size: about 260,000 compounds; about 1,500 (0.58%) were called active. About 5% were inconclusive and are not listed. A selection follows. Measured potencies and affinities stand elsewhere. A number with no mark means an inactive call.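 Rule for the calls: active = inhibition above a set limit at one or more doses, reproduced on every date tested; inconclusive = results disagree between test dates, or hit never tested in dose response; inactive = the rest.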
Target: Virion infectivity factor (Human immunodeficiency virus type 1 group M subtype B (isolate BH10)) + Virion infectivity factor (Human immunodeficiency virus type 1 group M subtype B (isolate BRU/LAI)) + Virion infectivity factor (Human immunodeficiency virus type 1 group M subtype B (isolate PCV12)) + Virion infectivity factor (Human immunodeficiency virus type 1 group M subtype B (isolate HXB2)) + DNA dC->dU-editing enzyme APOBEC-3G (Homo sapiens) (UniProt P69720+P69721+P69722+P69723+Q9HC16)
Assay: HIV-1 Vif–A3G interaction blockers – biochemical, TR-FRET, GST-Vif 1-94, biotin-A3G peptide, dose response retest, primary screen (AID 1117319);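 note: Vif residues 1-94 fused to GST binding biotinylated APOBEC3G peptide 110-148; 0% = full assay without inhibitor and 100% = GST in place of GST-Vif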
Details: TR-FRET GST-Vif / biotin-A3G peptide binding; stronger effect = higher value

| Compound | inhibition |
| --- | --- |
| O=C(O)CCCN1C(=O)C2C3CCC(C3)C2C1=O (stereo not drawn) | 6.83% |
| Cc1ccc(-n2c(C)cc(/C=N/Nc3ccc([N+](=O)[O-])cn3)c2C)cc1 | 12.6% |
| Cc1ccccc1-n1c(C)cc(/C=N/Nc2ccc([N+](=O)[O-])cn2)c1C | 6.93% |
| Cc1cccc(C)c1-n1c(C)cc(/C=N\Nc2ccc([N+](=O)[O-])cn2)c1C | 10.6% |
| Cc1cc(/C=N/Nc2ccc([N+](=O)[O-])cn2)c(C)n1-c1ccccc1 | 6.45% |
| Cn1ncc(Cl)c1C(=O)NC(=S)Nc1sc2c(c1C#N)CCCCC2 | 1.11% |
| CC(=O)N(C1=C(O)c2ccccc2C(=O)C1=O)C1CCCCC1 | -2.6% |
| O=C(NCc1ccco1)c1cccnc1Cl | 2.06% |
| COc1cccc(NC(=O)Nc2cccs2)c1 | 19.8% |
| COc1ccc(NC(=O)Nc2cccs2)cc1Cl | 3.45% |
| CC[C@@H]1CCCCc2ccccc2[C@@H](C(=O)C[C@@H](O)CC(C)=O)OC1=O | -2.17% |
| CCC(=O)Nc1cccc(C2=NOC3(C2)C[C@@H](C(N)=O)N(C(=O)c2cc([N+](=O)[O-])cc([N+](=O)[O-])c2)C3)c1 (stereo partly drawn) | 9.27% |
| C/C=C(\C)C(=O)Nc1cccc(C2=NOC3(C2)C[C@H](C(N)=O)N(C(=O)C(c2ccccc2)c2ccccc2)C3)c1 (stereo partly drawn) | 17.8% |
| C/C=C(\C)C(=O)Nc1cccc(C2=NOC3(C2)C[C@H](C(N)=O)N(C(=O)c2cc([N+](=O)[O-])cc([N+](=O)[O-])c2)C3)c1 (stereo partly drawn) | 9.79% |
| CCC(=O)Nc1cccc(C2=NOC3(C2)C[C@@H](C(N)=O)N(C(=O)C(c2ccccc2)c2ccccc2)C3)c1 (stereo partly drawn) | 5.6% |
| C=C(C)C(=O)N1CC2(CC(c3cccc(NC(=O)COc4ccc(Cl)cc4)c3)=NO2)C[C@@H]1C(N)=O (stereo partly drawn) | -2.13% |
| C/C=C(/C)C(=O)Nc1cccc(C2=NOC3(C2)C[C@@H](C(N)=O)N(C(=O)CCCCC)C3)c1 (stereo partly drawn) | 4.38% |
| CCCCCC(=O)Nc1cccc(C2=NOC3(C2)C[C@H](C(N)=O)N(C(=O)CCCCC)C3)c1 (stereo partly drawn) | 14.4% |
| CCC(=O)Nc1cccc(C2=NOC3(C2)C[C@@H](C(N)=O)N(C(=O)COc2ccc(Cl)cc2)C3)c1 (stereo partly drawn) | 1.74% |
| Cc1ccc(-c2cc(C(=O)NC3=NCCS3)c3ccccc3n2)cc1C | -1.5% |
| O=S(=O)(CC=CCS(=O)(=O)c1ccccc1)c1ccccc1 | -17% |
| Cc1nc2nc(C(F)(F)F)[nH]c2nc1C | 0.02% |
| CC(C)(C)NC(=O)C(c1ccc(F)cc1)N(Cc1ccco1)C(=O)CCC(=O)Nc1nccs1 (stereo not drawn) | 5.5% |
| CN[C@@H](C)C(=O)NC[C@H]1O[C@@H](n2cnc3c(N)ncnc32)[C@H](O)[C@@H]1O | -3.01% |
| CC1(C)CC(=O)c2c(O)cc(O)cc2O1 | -0.4% |
| C/C=C(/C)C(=O)Nc1cccc(C2=NOC3(C2)C[C@@H](C(N)=O)N(C(=O)/C=C/CC)C3)c1 (stereo partly drawn) | 13.8% |
| CCC(=O)Nc1cccc(C2=NOC3(C2)C[C@@H](C(N)=O)N(C(=O)CC(c2ccccc2)c2ccccc2)C3)c1 (stereo partly drawn) | 7.06% |

| Compound | inhibition |
| --- | --- |
| C/C=C\C(=O)Nc1cccc(C2=NOC3(C2)C[C@H](C(N)=O)N(C(=O)/C=C/CC)C3)c1 (stereo partly drawn) | 5.75% |
| C/C=C(/C)C(=O)Nc1cccc(C2=NOC3(C2)C[C@@H](C(N)=O)N(C(=O)CC(c2ccccc2)c2ccccc2)C3)c1 (stereo partly drawn) | 24% |
| CCC(C)(C(=O)NC1CCCCC1)N(Cc1cccs1)C(=O)Cc1cccs1 (stereo not drawn) | 23.9% |
| COc1cccc(OC)c1NC(=O)C1CCCN1C(=O)Nc1cccc(Cl)c1 (stereo not drawn) | -0.22% |
| O=C(/C=C/c1cccc([N+](=O)[O-])c1)Nc1ccccn1 | 7.78% |
| CCOc1ccccc1NC(=O)COC(=O)COc1cccc2c1OC(C)(C)C2 | 2.02% |
| COC(=O)C(C)N1C(=O)S/C(=C\c2ccc(-c3ccc(C(=O)O)cc3C)o2)C1=O (stereo not drawn) | 15.9% |
| O=C(O)c1ccccc1-c1ccc(/C=C2\SC(=O)N(c3ccccc3)C2=O)o1 | 3.86% |
| Cc1cccc(-n2ccnc2SCC(=O)O)c1C | -0.53% |
| Cc1ccccc1OCC(=O)OCC(=O)c1ccc[nH]1 | 7.12% |
| O=C(COc1ccc(Cl)cc1Cl)c1ccc[nH]1 | 19.3% |
| Cc1ccnc(NC(=O)CCNC(=O)c2ccc(Cl)cc2)c1 | -5.97% |
| COc1ccccc1N1CCN(C(=O)CSc2nnc(NC(=O)C3CC3)s2)CC1 | 9.27% |
| c1ccc(C2CNCCc3ccccc32)cc1 (stereo not drawn) | -8.69% |
| CN1CCc2cc(Cl)c(O)cc2[C@@H](c2ccccc2)C1 | -6.09% |
| CCc1cccc(C)c1NC(=O)Nc1c(Br)cnn1C | -8.57% |
| Cc1ccc(S(=O)(=O)N2C[C@H]3[C@H]4C(=O)N(c5ccccc5)C(=O)[C@H]4C[C@H](OC(=O)NC4CCCC4)[C@@]3(O)C2)cc1 | -0.48% |
| CC(OC(=O)c1ccc2c(c1)OCCO2)C(=O)NC1CCCCC1C (stereo not drawn) | -7.15% |
| COc1ccc(C=C2C(=O)c3ccccc3C2=O)cc1O | 4.34% |
| COc1cc(C=C2C(=O)c3ccccc3C2=O)ccc1O | -0.66% |
| C#CCSC1=C(C#N)C(c2cccs2)C(C(=O)OCC)=C(C)N1 (stereo not drawn) | 8.23% |
| CCOC(=O)C1=C(C)NC(SCC(N)=O)=C(C#N)C1c1cccs1 (stereo not drawn) | -2.81% |
| Cn1c(SCC(=O)Nc2sc3c(c2C#N)CCC3)nnc1C1COc2ccccc2O1 (stereo not drawn) | 2.45% and 32% |
| CCOC(=O)c1oc2ccccc2c1COC(=O)CNC(=O)c1cccc(C)c1 | -6.29% |
| CN(C)Cc1c(C(=O)N/N=C/c2cccc(OCc3ccccc3)c2)nnn1-c1nonc1N | 19.4% |
| CCN(CC)c1ccc(C(=O)NNC(=O)c2cccn2C)cc1 | 5.54% |

Source: PubChem BioAssay AID1117319 (Southern Research Institute, 2015)
